Experiment [1] concerns the target Phospholipid hydroperoxide glutathione peroxidase GPX4 (Homo sapiens) (UniProt P36969). The experiment can be described thus: Primary qHTS Assay for Inhibitors of Recombinant Selenoprotein Glutathione Peroxidase 4 (GPX4) (AID 1845192). Note: nearly all actives have a fitted effect of over 65% in size. Put shortly:
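Steps: GPX4 plus compound, 30 min RT; add GR/GSH/NADPH master mix; start with cumene hydroperoxide; read 340/450 nm fluorescence at 0 and 15 min. Finals were 200 nM GPX4, 1 mM GSH, 0.5 mM CHP, 0.5 mM NADPH, 100 nM GR.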
(In general: Quantitative high-throughput screening tests each substance at several concentrations.)

Experiment [2] can be described thus: Quantitative High-Throughput drug screen in 47 multiple myeloma cell lines against the NCATS MIPE library collection: EJM_DSMZ cell viability assay (AID 1918926; note: nearly all actives have a fitted effect of over 30% in size; note: potency is the fitted concentration of half-maximal effect). Put shortly:
(§1)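 Inhibition of cell viability is measured here. Each line was plated at 500 cells per well, treated with MIPE 4.0 drugs, kept 48 hours at 37C, then assayed for ATP content by CellTiter-Glo luminescence.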

Experiment [3] is described as follows: Quantitative High-Throughput drug screen in 47 multiple myeloma cell lines against the NCATS MIPE library collection: ARP1_JJKsccF8 cell viability assay (AID 1918928; note: nearly all actives have a fitted effect of over 40% in size; note: potency is the fitted concentration of half-maximal effect). Put shortly: (§2)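 Viability screen: myeloma cells (500/well) incubated 48 h at 37 °C, humidified 5% CO2, with pinned library compounds; CellTiter-Glo added, luminescence read; DMSO wells set 100%, medium-only wells 0%.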

Experiment [4] can be described thus: Quantitative High-Throughput drug screen in 47 multiple myeloma cell lines against the NCATS MIPE library collection: INA6_PLB cell viability assay (AID 1918965; note: nearly all actives have a fitted effect of over 55% in size; note: potency is the fitted concentration of half-maximal effect). Put shortly: (§3)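 CellTiter-Glo luminescence (ATP) after 48 h compound exposure, 37C/5% CO2; 500 cells/well; MIPE 4.0 approved/investigational drugs pinned in; DMSO = 100%, media only = 0% viability.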

A short description of experiment [5]: Quantitative High-Throughput drug screen in 47 multiple myeloma cell lines against the NCATS MIPE library collection: JJN3_DSMZ cell viability assay (AID 1918966; note: nearly all actives have a fitted effect of over 50% in size; note: potency is the fitted concentration of half-maximal effect). In short, it runs like this:
as §1

Experiment [6] can be described thus: Quantitative High-Throughput drug screen in 47 multiple myeloma cell lines against the NCATS MIPE library collection: H1112_PLB cell viability assay (AID 1918967; note: nearly all actives have a fitted effect of over 30% in size; note: potency is the fitted concentration of half-maximal effect). Put shortly: as §1
The nature of experiment [7]: Quantitative High-Throughput drug screen in 47 multiple myeloma cell lines against the NCATS MIPE library collection: Delta47_JCRB cell viability assay (AID 1918925; note: nearly all actives have a fitted effect of over 45% in size; note: potency is the fitted concentration of half-maximal effect). Put shortly:
as §1

The nature of experiment [8]: Quantitative High-Throughput drug screen in 47 multiple myeloma cell lines against the NCATS MIPE library collection: Karpas620_DSMZ cell viability assay (AID 1918959). Note: nearly all actives have a fitted effect of over 30% in size. Note: potency is the fitted concentration of half-maximal effect. In short, it runs like this: (§4)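 Steps: seed 500 cells per well; pin-transfer MIPE 4.0 library; incubate 48 h at 37C, 5% CO2, humidified; add CellTiter-Glo, 5 min room temperature; read luminescence.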

Experiment [9] is described as follows: Quantitative High-Throughput drug screen in 47 multiple myeloma cell lines against the NCATS MIPE library collection: AMO1_DSMZ cell viability assay (AID 1918927; note: nearly all actives have a fitted effect of over 30% in size; note: potency is the fitted concentration of half-maximal effect). In short, it runs like this: as §1
A short description of experiment [10]: Quantitative High-Throughput drug screen in 47 multiple myeloma cell lines against the NCATS MIPE library collection: KMM1_JCRB cell viability assay (AID 1918960). Note: nearly all actives have a fitted effect of over 30% in size. Note: potency is the fitted concentration of half-maximal effect. In short, it runs like this:
as §2

Experiment [11] can be described thus: Quantitative High-Throughput drug screen in 47 multiple myeloma cell lines against the NCATS MIPE library collection: KHM11_PLB cell viability assay (AID 1918962). Note: nearly all actives have a fitted effect of over 35% in size. Note: potency is the fitted concentration of half-maximal effect. In short, it runs like this: as §4
Experiment [12] can be described thus: Quantitative High-Throughput drug screen in 47 multiple myeloma cell lines against the NCATS MIPE library collection: JIM3_ECACC cell viability assay (AID 1918963; note: nearly all actives have a fitted effect of over 35% in size; note: potency is the fitted concentration of half-maximal effect). In short, it runs like this:
as §4

Experiment [13] is described as follows: Quantitative High-Throughput drug screen in 47 multiple myeloma cell lines against the NCATS MIPE library collection: JIM1_ECACC cell viability assay (AID 1918964; note: potency is the fitted concentration of half-maximal effect). In short, it runs like this:
as §1

Experiment [14] is described as follows: Quantitative High-Throughput drug screen in 47 multiple myeloma cell lines against the NCATS MIPE library collection: ARD_JJKsccE7 cell viability assay (AID 1918929; note: potency is the fitted concentration of half-maximal effect). Put shortly: as §1
The nature of experiment [15]: Quantitative High-Throughput drug screen in 47 multiple myeloma cell lines against the NCATS MIPE library collection: Karpas417_ECACC cell viability assay (AID 1918961). Note: potency is the fitted concentration of half-maximal effect. As to conditions: Karpas417 myeloma viability, CellTiter-Glo ATP luminescence, 48 h; viability (% of DMSO): at 45.8 µM (top of the series). In short, it runs like this:
as §3
(Cellular ATP, detected with luciferase, serves as a proxy for viable cell number.)

Results filed as inconclusive are left out. The source made the active and inactive calls. Calls come from the whole dose curve; as a rule, active = well fitted curve in the direction sought with a large enough effect; inconclusive = small, poorly fitted or top-dose-only effect, or another doubt; inactive = no such curve, though single readings can be large; an effect the other way counts as inactive or inconclusive.

The record followed here is PubChem BioAssay (NCATS).

Sequence of Phospholipid hydroperoxide glutathione peroxidase GPX4 (Homo sapiens) (P36969 whole entry, looked up): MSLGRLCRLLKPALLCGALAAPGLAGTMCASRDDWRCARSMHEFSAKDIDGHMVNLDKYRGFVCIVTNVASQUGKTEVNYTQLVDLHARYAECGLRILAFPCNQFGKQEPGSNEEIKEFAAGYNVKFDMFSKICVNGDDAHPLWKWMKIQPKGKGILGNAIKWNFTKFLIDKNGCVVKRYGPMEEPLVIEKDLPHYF

Consider `Cc1cc2nc3c(=O)[nH]c(=O)nc-3n(CC(O)C(O)C(O)CO)c2cc1C` (stereo not drawn), for which the Potency entry in experiment [1], in experiment [4] and in experiment [6] was “inactive” in each case. Besides, the Potency is 1.18 µM (active) in [2], 4.69 µM (active) in experiment [3] and 2.64 µM (active) in [5].

With `CCOC(=O)[C@@H](N)CCC(=O)N[C@@H](CSCc1ccccc1)C(=O)N[C@@H](C(=O)OCC)c1ccccc1`, the Potency entry in experiment [1] and in experiment [3] was “inactive” throughout. The Potency in experiment [7] was 26.4 µM (active); in experiment [8], 14.8 µM (active); in experiment [4], 18.7 µM (active); in experiment [5], 26.4 µM (active).

`CCOc1ccccc1N=Nc1c(C)[nH]n(-c2nc(-c3ccccc3)cs2)c1=O`: the Potency entry in [1], in [7], in experiment [9], in experiment [10], in [11] and in experiment [12] was “inactive” each time. Also, in experiment [4], the Potency result is “inactive”. The Potency in experiment [13] is 1.66 µM (active); in [5] it was 10.5 µM (active).

`O=[N+]([O-])c1ccc(Nc2ccccc2-c2ccccc2)c2nonc12`: in experiment [1], the Potency entry is “inactive”. Besides, the Potency in [8] is 20.9 µM (active); in [6] it was 18.7 µM (active).

For the molecule `CCCCCCCCCCCCCC(=O)N[C@H](CO)[C@H](O)c1ccc([N+](=O)[O-])cc1`, in experiment [1], the Potency entry was “inactive”. Also, the Potency was 18.7 µM (active) in [7]; 10.5 µM (active) in [9]; 20.9 µM (active) in experiment [14]; 16.6 µM (active) in experiment [8]; 20.9 µM (active) in [10]; 26.4 µM (active) in experiment [12]. Moreover, the Potency in experiment [4] was 23.5 µM (active); in [5], 18.7 µM (active).

As to `CC(C)C[C@@H](N)[C@H](O)C(=O)N[C@H](C(=O)N[C@H](C(=O)N[C@@H](CC(=O)O)C(=O)O)C(C)C)C(C)C`, the Potency entry in experiment [1], in experiment [2], in [9], in experiment [8], in [10] and in experiment [13] was “inactive” each time. Besides, the Potency in [12] was 20.9 µM (active).

For `Nc1ncnc2c1ncn2[C@@H]1O[C@H](CO)[C@@H](O)[C@@H]1O`, the Potency entry in [1], in [2], in experiment [12] and in [6] was “inactive” throughout. The Potency in experiment [9] is 1.87 µM (active); in experiment [3], 23.5 µM (active); in experiment [14] it was 2.64 µM (active); in experiment [8] it was 5.26 µM (active); in [10], 1.32 µM (active); in [15], 0.118 µM (active). Also, the Potency was 7.43 µM (active) in experiment [13] and 3.32 µM (active) in experiment [4].

With `COc1ccc(CCN(C)CCCOc2ccc(S(=O)(=O)c3[nH]c4ccccc4c3C(C)C)cc2)cc1OC`, the Potency result in [1], in experiment [9], in experiment [3], in experiment [14] and in experiment [10] was “inactive” throughout. Also, the results for the Potency in experiment [7], in experiment [4] and in experiment [6] were 20.9 µM (active), 16.6 µM (active) and 18.7 µM (active), respectively.

`Cc1ccc(C(=O)N(CCCN)[C@@H](c2nc3cc(Cl)ccc3c(=O)n2Cc2ccccc2)C(C)C)cc1`: the Potency result in experiment [1], in experiment [3], in experiment [15], in experiment [12] and in experiment [13] was “inactive” each time. In addition, the Potency in experiment [10] was 0.001 µM (active); in experiment [11], 10.5 µM (active); in [5], 18.7 µM (active).

Turning to `CCOC(=O)N1c2ccc(C(F)(F)F)cc2[C@@H](N(Cc2cc(C(F)(F)F)cc(C(F)(F)F)c2)C(=O)OC)C[C@H]1CC`, the Potency result in [1], in experiment [9], in experiment [14], in [8], in [10] and in experiment [6] was “inactive” each time. Moreover, the Potency is 4.69 µM (active) in experiment [3] and 5.9 µM (active) in [5].

As to `CN(C)CC[C@H](CSc1ccccc1)Nc1ccc(S(=O)(=O)NC(=O)c2ccc(N3CCN(Cc4ccccc4-c4ccc(Cl)cc4)CC3)cc2)cc1[N+](=O)[O-]`, in [1], the Potency result is “inactive”. Also, the Potency was 5.9 µM (active) in [2]; 13.2 µM (active) in experiment [3]; 8.33 µM (active) in experiment [14]; 0.0662 µM (active) in experiment [8]; 4.69 µM (active) in experiment [10]; 5.26 µM (active) in experiment [11]. Moreover, the Potency in experiment [13] was 1.48 µM (active); in experiment [4] it was 18.7 µM (active); in experiment [5] it was 8.33 µM (active); in experiment [6], 0.0743 µM (active).

As for `CC1=C(CC(=O)O)c2cc(F)ccc2C1=Cc1ccc(S(C)=O)cc1` (stereo not drawn), the Potency result in experiment [1] was “inactive”. Further, the Potency in experiment [7] was 3.72 µM (active); in experiment [2], 0.59 µM (active); in experiment [14], 11.8 µM (active); in [10] it was 20.9 µM (active); in experiment [15] it was 14.8 µM (active); in [5], 10.5 µM (active).

`COC1CCC(C(=O)c2ccc3nc4c(cc3c2)CCCO4)CC1` (stereo not drawn): in experiment [1], the Potency entry is “inactive”. Besides, the Potency in experiment [7] is 16.6 µM (active); in experiment [3], 23.5 µM (active); in [11] it was 9.35 µM (active); in experiment [4], 13.2 µM (active); in experiment [5] it was 20.9 µM (active).

Take `COc1ccc2c(c1)c(C1=C(c3c[nH]c4ccccc34)C(=O)NC1=O)cn2CCCN(C)C`: the Potency entry in experiment [1] is “inactive”. For the same molecule, the Potency in experiment [7] was 7.43 µM (active); in [14], 23.5 µM (active); in [10], 23.5 µM (active); in experiment [12], 13.2 µM (active); in experiment [5], 20.9 µM (active).

Regarding `CCCCc1ccc(NS(=O)(=O)c2ccc(C)c(C(=O)N3CCN(c4cccc(C)c4C)CC3)c2)cc1`, the Potency result in experiment [1], in experiment [14], in experiment [8] and in experiment [10] was “inactive” each time. The Potency is 20.9 µM (active) in experiment [3], 16.6 µM (active) in [12] and 23.5 µM (active) in [5].

Regarding `CC(C)(CO)[C@@H](O)C(=O)NCCC(=O)O`, the Potency result in experiment [1], in experiment [2], in experiment [9], in [14], in [8] and in [10] was “inactive” throughout. Besides, the Potency entry in [12], in experiment [5] and in experiment [6] was “inactive” throughout. Moreover, the Potency in experiment [3] was 1.66 µM (active).

Consider `Cc1ccc2c(=O)c3cccc(CC(=O)O)c3oc2c1C`, for which the Potency entry in experiment [1], in experiment [14], in experiment [8] and in [10] was “inactive” each time. For the same molecule, the Potency in [2] was 6.62 µM (active); in experiment [4] it was 23.5 µM (active); in experiment [6], 26.4 µM (active).

On to `Clc1ccc(COC(Cn2ccnc2)c2ccc(Cl)cc2Cl)c(Cl)c1` (stereo not drawn), for which the Potency entry in experiment [1] was “inactive”. For the same molecule, the Potency was 20.9 µM (active) in [2]; 23.5 µM (active) in [9]; 23.5 µM (active) in experiment [14]; 18.7 µM (active) in [10]; 20.9 µM (active) in [12]; 20.9 µM (active) in experiment [4]. Besides, in [6], the Potency is 18.7 µM (active).

As to `CC(C)C[C@H](NC(=O)c1cc2ccccc2s1)C(=O)N1CCN(C(=O)[C@H](CO)NS(=O)(=O)c2ccc(Cl)cc2Cl)CC1`, the Potency entry in experiment [1] was “inactive”. Besides, the Potency was 26.4 µM (active) in experiment [7], 18.7 µM (active) in [2], 18.7 µM (active) in experiment [5] and 20.9 µM (active) in experiment [6].
